Experimental findings from PubChem BioAssay AID1039 (National Center for Advancing Translational Sciences (NCATS), 2008) are described below.

The source made the active and inactive calls. Where a call stands in place of a potency, no number is given. Calls follow the shape of the full dose curve.

The assay can be described thus: Normal 2 Cell Viability Secondary Assay for qHTS Assay for Epigenetic Modulators. The note with it: Normal 2 bronchial epithelial viability, MTS, 4 days. From the text:
NIH Molecular Libraries Screening Centers Network [MLSCN] NIH Chemical Genomics Center [NCGC] MLSCN Grant: 1 X01 MH079860-01 Assay Provider: Elisabeth D. Martinez, University of Texas SW Medical Center NCGC Assay Overview: This secondary assay characterizes selected actives identified in the qHTS of the Locus Derepression (LDR) assay (PubChem AID 597). The LDR assay detects the derepression of a GFP reporter that is stably integrated in a region of the genome of murine c127i mammary cells that is presumably silenced. Compounds that cause derepression of the locus to express GFP are identified by enumerating GFP positive cells using a laser-scanning microplate cytometer. Selected LDR actives were assayed for killing of Normal 2, a patient-derived normal bronchial epithelial line matched to NSCLC 2, a nonsmall cell lung carcinoma line from the same patient. The Normal 2 line assays the cytoxicity of test compounds on normal lung cells. Normal 2 cell viability was measured using Cell Titer 96 AQueous One (Promega), an assay which detects the ability of metabolically active cells to reduce a tetrazolium salt substrate (MTS), into a soluble formazan product that can be measured by colorimetry.
NCGC Assay Protocol Summary Normal 2 cells were plated in 96-well flat bottom tissue culture dishes (Corning) and grown overnight at 37 C and 5% CO2, then treated with compounds, incubated 4 days, and assayed for viability using the Cell Titer 96 AQueous One kit (Promega) according to the manufacturer's protocol. Absorbance at 490 nm and 650 nm (reference) was measured by a Spectra Max (Molecular Devices). Data were normalized to the untreated control (100% viability). Each cell line was tested in one or two independent assays, each containing 4 or 8 replicates. For further details, see R.L. Johnson, W. Huang, A. Jadhav, C.P. Austin, J. Inglese, E.D. Martinez, A Quantitative High-Throughput Screen Identifies Potential Epigenetic Modulators of Gene Expression, Analytical Biochemistry (2007), doi: 10.1016/j.ab.2007.12.028
On the technique in general: In qHTS, concentration-response curves come from the screen itself.
For the compound `O=C(CSc1cccc2cccnc12)NCc1ccccc1`, the result was inactive.

For the compound `CC(C)C(=O)NC(c1ccco1)c1ccc2cccnc2c1O` (stereo not drawn), the Potency is 10 µM (active).

Turning to `O=C(CSc1cccc2cccnc12)N1CCCC1`, the outcome was inactive.

For the compound `CC(C)C(=O)NC(c1ccc(N(C)C)cc1)c1ccc2cccnc2c1O` (stereo not drawn), the Potency is 5 µM (active).

`CN1C(=S)SC(c2ccccc2)N(C)C1c1ccccc1` (stereo not drawn): the compound was classed as inactive.

As for `CC(C)C(=O)NC(c1ccco1)c1cc([N+](=O)[O-])c2cccnc2c1O` (stereo not drawn), the Potency is 2 µM (active).

With `CC(/C=C/C(=O)NO)=C\[C@@H](C)C(=O)c1ccc(N(C)C)cc1`, the outcome was inactive.

Regarding `O=Nc1ccc(O)c2ncccc12`, the Potency is 9 µM (active).
